Screens from PubChem BioAssay.
A selection: hits, their analogues and other compounds. The true share with any hit is near 2.8%.
TGFb SMAD3 inh: inhibitors of TGF-b signaling; HepG2 CAGA-GFP TGF-b/SMAD3 reporter, GFP fluorescence, 18 h; TGF-beta stimulated, 500 pg/mL final; Potency, µM (top dose mostly 46.1 µM), for inactives: at the top dose activity, negative = inhibition, most hits filed as inhibitors; 1.2% of 410,000 active; AID 588855; also: potency is read from the fitted curve at half-maximal effect; % is scaled to controls: 0 for no effect and ±100 for the full control effect; nearly all actives have a fitted effect of over 65% in size
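Per well, imaged GFP fluorescence of HEPG2 CAGA-GFP cells gives the signal; cells get compound, then TGF-beta (500 pg/mL final), 18 h at 37 degrees C; %Activity versus -TGF-beta and +DMSO controls.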
ATXN2 expr inh: reduces ATXN2 reporter expression in HEK-293 cells; HEK-293 ATXN2-luciferase reporter, luminescence, 24 h; Potency, µM (series often up to 57 µM), inactives show at the highest dose activity change, negative = inhibition, most hits filed as inhibitors; 0.72% of 360,000 active; AID 1745845; also: potency is read from the fitted curve at half-maximal effect; % is scaled to controls: 0 for no effect and ±100 for the full control effect; nearly all actives have a fitted effect of over 55% in size
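qHTS (up to 57 uM final) was run with 24 h compound exposure of reporter cells at 37 °C. Each well was multiplexed: SteadyGlo luminescence measured ATXN2-luciferase expression after a fluorogenic Gly-Phe-AFC viability readout (25 uM final).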
CtBP-E1A inh: CtBP/E1A binding inhibition. AlphaScreen GST-E1A/His-CtBP binding, 1536-well; stronger effect = lower value. activity change, % (test concentration not listed). 0.49% of 340,000 active; in the data active = activity change below about -65%; inconclusive = mostly about -30% to -63%; also: % is scaled to controls: 0 for no effect and ±100 for the full control effect
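Homogeneous bead-based format: GST-tagged E1A captured on glutathione donor beads, His-tagged CtBP on nickel acceptor beads; compounds precede bead addition by 2 h at 37 °C.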
ATXN viability: viability counter-screen for ATXN expression inhibitors; AID 651635; S2 cells (HEK-293 line with an ATXN2-luciferase reporter) viability, CellTiter-Fluor protease fluorescence, 24 h; Potency, µM (top dose mostly 56.7 µM), hits mostly cytotoxic; 0.49% of 400,000 active; also: potency is read from the fitted curve at half-maximal effect; nearly all actives have a fitted effect of over 40% in size
Six1-Eya2 blk: inhibitors of human Six1/Eya2 interaction; Q15475+O00167; AlphaScreen GST-Six1/His-Eya2 binding, biochemical; stronger effect = lower value; activity change, % (test concentration not listed); 0.56% of 360,000 active; in the data active = activity change below about -65%; inconclusive = mostly about -30% to -63%; also: % is scaled to controls: 0 for no effect and ±100 for the full control effect
Target sequence (O00167 whole entry, looked up): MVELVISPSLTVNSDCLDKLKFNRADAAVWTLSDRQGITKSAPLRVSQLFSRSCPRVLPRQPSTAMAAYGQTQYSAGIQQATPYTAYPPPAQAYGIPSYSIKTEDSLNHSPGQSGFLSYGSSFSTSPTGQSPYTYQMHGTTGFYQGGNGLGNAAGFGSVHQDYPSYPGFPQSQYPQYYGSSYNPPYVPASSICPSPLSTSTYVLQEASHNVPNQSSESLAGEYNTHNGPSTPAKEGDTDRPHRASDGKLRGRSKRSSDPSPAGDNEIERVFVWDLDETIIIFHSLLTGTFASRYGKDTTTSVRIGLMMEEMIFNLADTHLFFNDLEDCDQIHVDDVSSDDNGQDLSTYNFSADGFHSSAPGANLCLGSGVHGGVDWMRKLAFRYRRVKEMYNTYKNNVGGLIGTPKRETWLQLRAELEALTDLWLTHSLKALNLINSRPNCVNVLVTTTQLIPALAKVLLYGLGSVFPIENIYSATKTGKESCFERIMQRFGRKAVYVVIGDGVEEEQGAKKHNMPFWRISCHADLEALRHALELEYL
Target sequence (Q15475 whole entry, looked up): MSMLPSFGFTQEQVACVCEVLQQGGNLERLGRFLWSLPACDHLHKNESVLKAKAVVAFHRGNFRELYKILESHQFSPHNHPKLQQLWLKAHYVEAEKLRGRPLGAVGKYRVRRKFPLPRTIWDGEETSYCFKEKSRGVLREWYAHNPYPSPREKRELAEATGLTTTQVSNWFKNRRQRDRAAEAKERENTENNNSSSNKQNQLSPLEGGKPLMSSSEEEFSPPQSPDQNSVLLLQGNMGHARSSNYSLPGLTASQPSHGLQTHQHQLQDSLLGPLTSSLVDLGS
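Homogeneous AlphaScreen proximity assay pairing GST-Six1 with His-tagged Eya2 (added as 5X mix: 250 nM and 500 nM) in 50 mM Tris pH 8.0, 300 mM NaCl, 1 mM TCEP. Glutathione donor and nickel acceptor beads; 1 h, 37 °C, dark.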
HepG2 tox-1: kills HepG2 cells in TGF-b inhibitor counter-screen; HepG2 CAGA-GFP viability, ATP luminescence, 18 h; 0.76% of 410,000 active; AID 588856; Potency, µM (doses to about 46.1 µM), inactives show top-dose activity change, negative = cytotoxicity, hits mostly cytotoxic; also: potency is read from the fitted curve at half-maximal effect
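HepG2 CAGA-GFP cells (1000/well, DMEM with 1% FBS) received compound, then TGF-beta at 500 pg/mL final, and were incubated 18 hours at 37 degrees C. Viability was read by CellTiter-Glo luminescence. Media-only wells were set as complete cell-killing and DMSO as no toxicity.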
TGFb confirm: TGF-b pathway inhibition, cherry-pick retest; Potency, µM (series often up to 46.1 µM), inactives show at the highest dose activity, negative = inhibition, most hits filed as inhibitors; AID 720534; 63% of 1,600 active; shares compounds with TGFb SMAD3 inh; HepG2 CAGA-GFP TGF-b reporter, GFP fluorescence, 18 h; cells stimulated with TGF-beta, 500 pg/mL; also: potency is read from the fitted curve at half-maximal effect; % is scaled to controls: 0 for no effect and ±100 for the full control effect; nearly all actives have a fitted effect of over 65% in size
HepG2 tox-2: HepG2 cytotoxicity, TGF-b inhibitor counterscreen | shares compounds with TGFb SMAD3 inh | 27% of 1,600 active | Potency, µM (series often up to 46.1 µM), without a hit: at the top dose activity, negative = cytotoxicity, hits mostly inhibitors | HepG2 CAGA-GFP viability, ATP luminescence, 18 h; cells stimulated with TGF-beta, 500 pg/mL; also: potency is read from the fitted curve at half-maximal effect; % is scaled to controls: 0 for no effect and ±100 for the full control effect; nearly all actives have a fitted effect of over 70% in size
CCL64 TGFb inh: TGF-b inhibition, CCL64 orthogonal assay. shares compounds with TGFb SMAD3 inh. CCL64 CAGA-GFP reporter, TGF-b stimulated, GFP fluorescence, 18 h. Potency, µM (series often up to 46.1 µM), inactives show at the top dose activity, negative = inhibition, most hits filed as inhibitors. 41% of 1,600 active. AID 720536; also: potency is read from the fitted curve at half-maximal effect; nearly all actives have a fitted effect of over 65% in size
TGFb COP inh: TGF-b inhibition validated with COP promoter | shares compounds with TGFb SMAD3 inh | HepG2 COP-GFP TGF-b reporter, GFP fluorescence, 18 h; cells stimulated by added recombinant TGF-beta | Potency, µM (top dose mostly 46.1 µM), inactives show at the top dose activity, negative = inhibition, most hits filed as inhibitors | 3% of 1,600 active; also: potency is read from the fitted curve at half-maximal effect; nearly all actives have a fitted effect of over 70% in size
* = called active by the depositor. Unless noted, calls follow the shape of the dose curve; as a rule, active = well fitted curve in the direction sought with a large enough effect; inconclusive = small, poorly fitted or top-dose-only effect, or another doubt; inactive = no such curve, though single readings can be large; an effect the other way counts as inactive or inconclusive.

What do the screens show for `COc1ccccc1-c1cc(C(F)(F)F)nc(S(=O)(=O)CCCC(=O)Nc2cc(OC)c(OC)c(OC)c2)n1`?
TGFb SMAD3 inh: 2.1%; ATXN2 expr inh: 14.7%; ATXN viability: inactive; HepG2 tox-1: -15.1%

How did COc1ccc2nc3cc(Cl)ccc3c(C#N)c2c1 do in these assays?
TGFb SMAD3 inh: 2.1%; ATXN2 expr inh: 1.1%; CtBP-E1A inh: -0.2; ATXN viability: inactive; Six1-Eya2 blk: 5.8; HepG2 tox-1: 11.4%

What do the screens show for `CC1(C(=O)NCc2ccc3c(c2)OCO3)CCN1Cc1csc2ccccc12` (stereo not drawn)?
TGFb SMAD3 inh: 11.2µM*; ATXN2 expr inh: inconclusive; CtBP-E1A inh: -13.7; ATXN viability: inactive; Six1-Eya2 blk: -8.6; HepG2 tox-1: -33.8%; TGFb confirm: 16.4µM*; HepG2 tox-2: 23.1µM*; CCL64 TGFb inh: 3.66µM*; TGFb COP inh: 43.6%

Results for C/C=C(/C(=C/C)c1ccc(OC(C)=O)cc1)c1ccc(OC(C)=O)cc1 ?
ATXN2 expr inh: -12.1%; ATXN viability: inactive

What do the screens show for `COc1ccc(Nc2nnc(-c3ccc(C)cc3)c3ccccc23)cc1C(=O)N1CCCCC1`?
TGFb SMAD3 inh: 15.8µM*; ATXN2 expr inh: inconclusive; CtBP-E1A inh: -7.2; ATXN viability: inconclusive; Six1-Eya2 blk: -2.2; HepG2 tox-1: -21.2%; TGFb confirm: -87.5%; HepG2 tox-2: inconclusive; CCL64 TGFb inh: inconclusive; TGFb COP inh: 45.3%

What do the screens show for `O=C1c2ccccc2C(=O)c2cc(N3CCCCC3)ccc21`?
TGFb SMAD3 inh: 10.8%; ATXN2 expr inh: -64.4%; CtBP-E1A inh: inconclusive; ATXN viability: inactive; Six1-Eya2 blk: inconclusive; HepG2 tox-1: -2.0%

Results for CCCn1c(CCC(=O)Nc2cc(C(=O)OC)cc(C(=O)OC)c2)nc2cccnc21 ?
TGFb SMAD3 inh: 1.8%; ATXN2 expr inh: -10.0%; ATXN viability: inactive; HepG2 tox-1: -2.3%

What do the screens show for `O=C(COC(=O)CC(c1ccccc1)c1ccccc1)NCc1ccc(Cl)cc1`?
TGFb SMAD3 inh: 11.2µM*; ATXN2 expr inh: -19.4%; CtBP-E1A inh: 5.9; ATXN viability: inactive; Six1-Eya2 blk: 9.6; HepG2 tox-1: -7.1%; TGFb confirm: inconclusive; HepG2 tox-2: inconclusive; CCL64 TGFb inh: inconclusive; TGFb COP inh: 26.8%

Results for O=C(Nc1ccc(N2CCCCC2)c(S(=O)(=O)Nc2ccccc2Cl)c1)c1cccnc1 ?
TGFb SMAD3 inh: 12.6µM*; ATXN2 expr inh: 0.0%; CtBP-E1A inh: 0.2; ATXN viability: inactive; Six1-Eya2 blk: -1.9; HepG2 tox-1: -7.5%; TGFb confirm: inconclusive; HepG2 tox-2: inconclusive; CCL64 TGFb inh: inconclusive; TGFb COP inh: 61.6%

How did CC(C)(C)n1ncc2c(=O)n(Cc3c(Cl)cccc3Cl)cnc21 do in these assays?
TGFb SMAD3 inh: -1.6%; HepG2 tox-1: -23.8%

What do the screens show for `CC(CNC(=O)Cn1ccc2cc(S(=O)(=O)N3CCCCC3)ccc21)c1ccccc1` (stereo not drawn)?
TGFb SMAD3 inh: inconclusive; ATXN2 expr inh: -16.7%; ATXN viability: inconclusive; HepG2 tox-1: -30.1%

What do the screens show for `COc1ccc2[nH]c3c(c2c1)CCN1C(=O)C(CC(=O)NCC24CC5CC(CC(C5)C2)C4)C[C@H](C(=O)N2CCOCC2)[C@@]31CCC1CCCC1` (stereo partly drawn)?
TGFb SMAD3 inh: 11.2µM*; ATXN2 expr inh: 7.6%; CtBP-E1A inh: 5.0; ATXN viability: inactive; Six1-Eya2 blk: -0.6; HepG2 tox-1: 12.3%; TGFb confirm: 4.61µM*; HepG2 tox-2: -21.9%; CCL64 TGFb inh: 5.8µM*; TGFb COP inh: 18.6%

Results for O=C(CN1CCN(C(=O)C2CCN(C(=O)/C=C/c3ccccc3)CC2)CC1)Nc1ccc(F)cc1 ?
TGFb SMAD3 inh: -89.7%; ATXN2 expr inh: 6.7%; CtBP-E1A inh: -3.1; ATXN viability: inactive; Six1-Eya2 blk: 7.6; HepG2 tox-1: -25.9%; TGFb confirm: -23.5%; HepG2 tox-2: -0.8%; CCL64 TGFb inh: -1.7%; TGFb COP inh: 3.2%

How did CN(C)c1ccc(/C=C/c2ccc3ccccc3[n+]2[O-])cc1 do in these assays?
TGFb SMAD3 inh: 93.2%; HepG2 tox-1: -82.7%

What do the screens show for `Cc1c(C(=O)NCC(C)C)sc2ncnc(NCC3CCCO3)c12` (stereo not drawn)?
ATXN viability: inactive

What do the screens show for `Cc1noc(-c2ccc(N3CCCCC3)c([N+](=O)[O-])c2)n1`?
TGFb SMAD3 inh: -1.4%; ATXN2 expr inh: 39.2%; ATXN viability: inactive; HepG2 tox-1: -14.4%

Results for COc1ccc(-c2cc(-c3c(O)c(OC)c4occc4c3OC)[nH]n2)cc1OC ?
TGFb SMAD3 inh: 7.94µM*; ATXN2 expr inh: 2.1%; CtBP-E1A inh: 11.3; ATXN viability: inactive; Six1-Eya2 blk: inconclusive; HepG2 tox-1: -28.7%; TGFb confirm: inconclusive; HepG2 tox-2: inconclusive; CCL64 TGFb inh: inconclusive; TGFb COP inh: 61.2%

How did Cc1ccc(S(=O)(=O)Nc2cccc3c2O[C@H](CN(C)Cc2ccc(-c4ccccc4)cc2)[C@@H](C)CN([C@H](C)CO)C3=O)cc1 do in these assays?
TGFb SMAD3 inh: 10µM*; ATXN2 expr inh: -23.0%; CtBP-E1A inh: 14.1; ATXN viability: inconclusive; Six1-Eya2 blk: 9.3; HepG2 tox-1: -23.1%; TGFb confirm: 16.4µM*; HepG2 tox-2: -4.2%; CCL64 TGFb inh: inconclusive; TGFb COP inh: 39.7%
